Assay outcomes as filed in PubChem.
Rows were chosen to be rich in hits. Some 21% of all compounds tested hit in one or more screens of this group.
CHX counter – Cycloheximide Counterscreen for Small Molecule Inhibitors of Shiga Toxin. 300,000 compounds, 12% hits. max response, %. cell reporter, cycloheximide protein synthesis inhibition counterscreen; in the data active = max response mostly above about 13%, no sharp cut-off; inactive = mostly below about 14%; note: read at 38.3 µM for the half of the compounds with a filed dose
Giardia FBPA inh – qHTS Assay for Inhibitors of Fructose-1,6-bisphosphate Aldolase from Giardia Lamblia | A8B2U2 | purified Giardia FBPA | Potency, µM (top dose mostly 59.6 µM), hits mostly inhibitors | 290,000 compounds, 0.71% hits | AID 2451, 2010; note: nearly all actives have a fitted effect of over 55% in size
Target sequence (A8B2U2 whole entry, looked up): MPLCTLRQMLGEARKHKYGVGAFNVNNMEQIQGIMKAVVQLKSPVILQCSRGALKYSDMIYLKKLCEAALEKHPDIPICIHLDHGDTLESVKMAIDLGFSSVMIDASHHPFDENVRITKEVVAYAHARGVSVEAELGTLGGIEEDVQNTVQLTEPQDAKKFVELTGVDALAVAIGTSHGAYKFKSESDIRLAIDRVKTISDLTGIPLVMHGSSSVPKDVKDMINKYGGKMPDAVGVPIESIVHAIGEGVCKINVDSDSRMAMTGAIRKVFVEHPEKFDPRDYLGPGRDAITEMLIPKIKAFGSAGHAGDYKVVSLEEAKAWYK
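Giardia FBPA (40 nM reagent) was preincubated 10 min at RT with compound (up to 57.5 uM final), then substrate plus GAPDH/TPI/NAD/arsenate coupling system with diaphorase/resazurin was added; resorufin fluorescence (525/598 nm) was read after 20 min.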
NS1 function inh – qHTS Assay for Inhibitors of Influenza NS1 Protein Function; 270,000 compounds, 0.4% hits; Potency, µM (top dose mostly 46.1 µM); calls by dose curve; note: actives are rising curves; nearly all actives have a fitted effect of over 50% in size
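A cell-based growth assay was used: compounds that relieve NS1-induced slow growth of budding yeast raise OD600. Assay medium was yeast nitrogen base with ammonium sulphate and -URA supplement, pH 6.0, with 2% galactose.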
Pf growth 48h – Primary qHTS for delayed death inhibitors of the malarial parasite plastid, 48 hour incubation | P. falciparum luciferase growth in erythrocytes, 48 h | Potency, µM (doses to about 28.7 µM), usual class: inhibitors | 310,000 compounds, 5.9% hits
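Luciferase-expressing parasites in RBCs, 2% Hct / 0.1% parasitemia final; RPMI 1640 + 0.5% Albumax; 37 C, 5% CO2, one generation; luminescence read-out, lower signal = inhibition.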
Pf growth 96h – Primary qHTS for delayed death inhibitors of the malarial parasite plastid, 96 hour incubation; P. falciparum luciferase reporter growth, 96 h; Potency, µM (top dose mostly 28.7 µM), actives largely listed as inhibitors; 320,000 compounds, 6.9% hits; AID 504834, 2011
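Compounds incubated with erythrocytes infected by luciferase-expressing P. falciparum (2% hematocrit, 0.05% parasitemia final) for 96 hours, 37 C in 5% CO2. Growth inhibition scored as decreased luciferase luminescence.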
Shiga toxin inh – A qHTS for Small Molecule Inhibitors of Shiga Toxin; Vero cells, Shiga toxin protein synthesis inhibition reporter; inhibition, % at 38.7 µM; 290,000 compounds, 9.2% hits; AID 2315, 2010; in the data active = inhibition mostly above about 28%, no sharp cut-off; inactive = mostly below about 43%
Numbers stand for hits; - = inactive; ? = inconclusive; . = no result given; [ ] = dose if it differs, or a comment. Unless noted, calls come from the whole dose curve; as a rule, active = well fitted curve in the direction sought with a large enough effect; inconclusive = small, poorly fitted or top-dose-only effect, or another doubt; inactive = no such curve, though single readings can be large; an effect the other way counts as inactive or inconclusive.

SMILES	CHX counter	Giardia FBPA inh	NS1 function inh	Pf growth 48h	Pf growth 96h	Shiga toxin inh
Cc1ccc(C(=O)Nc2ccncc2)c(C)c1	8.9	-	-	-	?	-
Cc1ccc(CNc2ccc(N3C(=O)CCCC3=O)cc2[N+](=O)[O-])cc1	-	-	-	-	-	-
Fc1ccc(NC(=S)N2CCc3ccccc3C2)c(F)c1	31.7	-	-	-	?	66.8
COc1ccc(C(=O)N2CCC3(CC2)CN(C(=O)NC(C)C)C3)cc1	.	-	.	.	.	.
Cc1ccc(NC(=O)CN2C(=O)C3CC=C(Cl)CC3C2=O)cc1 (centres undefined)	-	-	-	-	-	-
Cc1ccc(NC(=S)NC2CCSc3ccccc32)cc1C (centres undefined)	-	.	-	?	?	-
N#Cc1ccc(CS(=O)(=O)c2nc3ccccc3s2)cc1	.	-	.	.	.	.
CN(CC(=O)Nc1ccc(F)cc1)C(=O)COc1ccc(C(=O)c2ccccc2)cc1	-	-	-	-	-	-
COc1ccc(Cl)cc1NC(=O)c1cnc2n(c1=O)CCS2	-	-	-	-	-	-
Cc1cccc(-c2nnc(-c3ccccc3)o2)c1	33	-	-	-	-	56
CC1(C)C(=O)Nc2ccccc2N1C(=O)COC(=O)CNS(=O)(=O)c1ccc(F)c(F)c1F	.	.	.	-	-	.
COC(=O)C(=C/C(C)=C/c1cccnc1)C(=O)OC	-	-	-	?	-	-
C/C(=N\Nc1ncc(Cl)cc1Cl)c1ccc(OC(F)F)cc1	50	-	-	-	-	42
Cc1ccc(C)c(NC(=O)CSc2nc(C)cs2)c1	.	.	.	-	?	.
CC(=O)c1ccccc1NC(=O)COC(=O)/C(=C/c1ccccc1)n1nnnc1C	-	.	-	5.9µM	2.1µM	-
COc1ccc2c(c1)O[C@H](c1ccc3c(c1)OCO3)[C@@H](OC(=O)NCCc1ccc(OC)c(OC)c1)C2=O	.	-	.	.	.	.
O=C(NC1CCSc2ccccc21)c1cccc(Cl)c1 (centres undefined)	-	.	-	?	15µM	-
COC(=O)[C@H]1[C@@H](C)N(Cc2ccccc2)C(=O)N[C@H]1c1ccccc1	.	-[12.9 µM]	.	.	.	.
Nc1c(C(=O)Nc2ccc(F)cc2)sc(=S)n1-c1ccccc1F	29	-	.	-	-	60
CC1CCCN(C(=O)C(=O)c2cn(CC(=O)N3CCCCCC3)c3ccccc23)C1 (centres undefined)	-	.	-	?	12µM	-
O=C(Nc1cnn(Cc2ccccc2)c1)c1nc2ncccn2n1	38	-	-	-	2.6µM	46
CC1=CN2C(=N)/C(=C\c3cn(CCCOc4ccccc4)c4ccccc34)C(=O)N=C2S1	12	-	-	-	?	-
C#CCSc1nnc(-c2cccc3ccccc23)o1	.	.	-	.	.	.
CC(Oc1cccc(Cl)c1)C(=O)Nc1cc(S(=O)(=O)N2CCOCC2)ccc1N1CCCCC1 (centres undefined)	.	.	.	8.3µM	?	.
O=C(Nc1nc2ccsc2c(=O)s1)C1CCC1	40.7	-	-	-	-	55.0
SMILES	CHX counter	Giardia FBPA inh	NS1 function inh	Pf growth 48h	Pf growth 96h	Shiga toxin inh
O=C1CCCN1C(=O)CSc1nnnn1-c1ccccc1	.	.	.	-	-	.
Cc1ccc(S(=O)(=O)CC(=O)c2ccc3c(c2)OCCO3)cc1	45	-	-	-	-	82
CCn1ncc(/C=N\NC(=O)COc2ccccc2)c1C	-	-	-	-	-	67
CC(=O)c1cccc(S(=O)(=O)NC2CCSc3ccccc32)c1 (centres undefined)	-	-	-	?	-	-
CSc1nc(C)c(C(=O)C[n+]2ccccc2C)cc1C#N	-	-	-	15µM	?	-
COc1cccc(Nc2nc(-c3cccc(N4C(=O)c5ccccc5C4=O)c3)cs2)c1	33.2	-	?	-	-	-
O=C1[C@H]2[C@@H](c3ccc(F)cc3)N3C(=O)N(c4ccc(Br)cc4)C(=O)[C@@]3(Cc3ccc(Cl)cc3)[C@H]2C(=O)N1C1CCCCC1	-	-	?	?	3.3µM	-
COc1ccc(NC(=O)CN(C)CC(=O)Nc2ccc3c(c2)CCC3)cc1	-	-	.	-	-	-
O=C(Nc1ccccc1)c1ccc(NCc2ccco2)c(S(=O)(=O)N2CCOCC2)c1	10.0	-	?	?	-	-
CN(C)C(=O)CSc1cccc2cccnc12	11.6	-	-	-	-	-
Cc1ccc(OCc2nc(C#N)c(NCc3ccco3)o2)cc1	-	-	-	.	?	-
O=C(O)CCNS(=O)(=O)c1cccc2nsnc12	.	.	.	-	-	.
N[C@@H](CO)C(=O)O	.	-	.	.	.	.
Cc1c(C#N)c2ccccc2n1CC(=O)O	-	-	-	-	-	-
C=C(C)C1Cc2c(ccc(C(=O)O)c2O)O1 (centres undefined)	.	-	.	.	.	.
CC(=O)Nc1ccc(NC(=O)CSc2nc3c([nH]c4ccccc43)c(=O)n2-c2ccccc2F)cc1	-	.	-	-	?	-
O=C(Cn1nnc2ccccc21)C1CC1	-	-	-	-	-	-
Cc1nnc(SCC(=O)Nc2ccccc2NC(=O)CSc2nnc(C)s2)s1	-	-	-	-	-	-
CSc1nnc(N2C(=O)C(O)=C(C(=O)c3ccc(C)o3)C2c2ccc(C)cc2)s1 (centres undefined)	35	.	-	-	-	95
O=C(Nc1ccc2c(c1)OCO2)c1n[nH]c(=O)c2ccccc12	18	-	-	-	-	57
CNS(=O)(=O)c1ccc(NC(=O)c2cc(-c3ccncc3)nc3ccc(Cl)cc23)cc1	-	-	-	13µM	-	-
O=C(NC1CCCc2ccccc21)c1ccccc1Br (centres undefined)	-	-	-	-	?	-
O=C(Nc1ccc2c(c1)OCCO2)NC1(C(F)(F)F)Oc2ccccc2O1	92.2	-	-	.	-	88.7
CC(=O)c1ccc(OCCn2c(SCC(=O)O)nc3ccccc32)cc1	-	-	-	-	?	-
CCOC(=O)c1c(C)[nH]c(C)c1S(=O)(=O)N(C)CC(=O)NCc1cccc(Br)c1	-	.	-	?	12µM	-
COc1ccc(/C=N/Nc2nonc2N)cc1OC	-	-	-	-	?	-
COc1cc(/C=N/N2CCN(Cc3ccc(C)cc3)CC2)cc(OC)c1O	-	-	-	-	-	-
CC(=O)N1c2ccc(S(=O)(=O)N3CCC(C(=O)N4CC(C)CC(C)C4)CC3)cc2CC1C (centres undefined)	-	-	-	?	-	-
